Screens as filed in PubChem BioAssay.
An excerpt weighted towards active compounds, which were near 2.4% of everything screened.
HSF1 inhib: HSF1 inhibition | NIH3T3-HGL HSE-luciferase, MG132-induced, luminescence 8 h; hits give low values | activity change, negative = inhibition, % at 7.5 µM (by protocol) | 300,000 compounds, 0.77% hits | AID 2098;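 active means more than half of replicate wells show activity change below -50%, luminescence cut by over half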;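 further: luciferase reports HSF-1 transcriptional activity via heat shock element; 0% = median of DMSO wells and -100% = zero luminescence signal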
NOD2-RIPK2 inh: inhibitors of human NOD2-RIPK2 interaction; O43353; CHO BLA complementation NOD2-RIPK2, CCF4 ratio; inhibition, % at 4.98 µM; 360,000 compounds, 0.38% hits; AID 624267; in the data active means inhibition above about 21%;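 further: 0% = vehicle only and 100% = reference blocker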
TLR4 MyD88 comp: inhibitors of human TLR4-MyD88 binding; O00206+Q99836; HeLa CL3-4 TLR4/MyD88 BLA complementation, FRET ratio; inhibition, % at 8.4 µM; 200,000 compounds, 0.18% hits; in the data active means inhibition above about 25%;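 further: 0% = vehicle and 100% = reference inhibitor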
Target sequence (O00206 whole entry, looked up): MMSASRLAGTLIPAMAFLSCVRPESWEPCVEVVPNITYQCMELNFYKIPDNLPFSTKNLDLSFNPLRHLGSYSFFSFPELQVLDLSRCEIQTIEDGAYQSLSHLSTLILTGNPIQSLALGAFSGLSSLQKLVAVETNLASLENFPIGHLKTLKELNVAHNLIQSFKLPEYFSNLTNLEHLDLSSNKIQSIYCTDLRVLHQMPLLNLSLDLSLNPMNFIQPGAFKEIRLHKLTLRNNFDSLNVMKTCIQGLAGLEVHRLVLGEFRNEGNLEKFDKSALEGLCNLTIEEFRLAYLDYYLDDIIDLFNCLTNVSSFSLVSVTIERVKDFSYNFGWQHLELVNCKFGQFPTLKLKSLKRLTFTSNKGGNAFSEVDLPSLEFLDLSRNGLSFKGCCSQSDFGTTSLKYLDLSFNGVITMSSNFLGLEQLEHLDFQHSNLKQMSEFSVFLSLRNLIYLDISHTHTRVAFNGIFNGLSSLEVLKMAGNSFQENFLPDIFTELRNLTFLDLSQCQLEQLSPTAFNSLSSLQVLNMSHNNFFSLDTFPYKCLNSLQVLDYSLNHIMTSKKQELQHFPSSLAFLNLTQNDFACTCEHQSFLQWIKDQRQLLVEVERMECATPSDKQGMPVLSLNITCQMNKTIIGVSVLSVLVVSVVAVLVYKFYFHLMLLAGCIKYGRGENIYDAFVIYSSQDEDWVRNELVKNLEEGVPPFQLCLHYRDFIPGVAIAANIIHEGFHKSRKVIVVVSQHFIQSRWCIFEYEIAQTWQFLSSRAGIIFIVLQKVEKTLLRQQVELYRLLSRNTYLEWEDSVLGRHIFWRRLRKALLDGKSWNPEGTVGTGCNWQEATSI
Target sequence (Q99836 whole entry, looked up): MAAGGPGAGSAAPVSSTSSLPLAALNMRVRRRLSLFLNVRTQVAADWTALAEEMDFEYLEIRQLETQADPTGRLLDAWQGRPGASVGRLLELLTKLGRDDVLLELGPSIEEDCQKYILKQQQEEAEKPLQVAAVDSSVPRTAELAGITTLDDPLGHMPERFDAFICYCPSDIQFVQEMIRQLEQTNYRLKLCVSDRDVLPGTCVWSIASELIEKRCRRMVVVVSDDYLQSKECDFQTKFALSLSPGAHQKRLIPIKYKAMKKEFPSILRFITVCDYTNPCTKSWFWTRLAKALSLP
HSF-1 act: increases HSF-1 driven luciferase reporter signal; NIH3T3-HGL HSF-1 luciferase reporter, MG132, 8 h; 100% = twice DMSO control signal; activation, % at 9 µM; 300,000 compounds, 1.7% hits; AID 504408;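 active means mean replicate activation of at least 50% with a set share of replicates each reaching 50%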;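 further: 0% = median of the neutral control wells and 100% = twice that signal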
TLR9-MyD88 block: TLR9-MyD88 interaction inhibition | Q9NR96+Q99836 | CHO BLA complementation TLR9-MyD88, CCF4 FRET ratio | inhibition, % at 4.98 µM | 340,000 compounds, 0.21% hits | AID 504734;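 active means inhibition above the mean over all tested compounds plus 3 SD, cut at about 21% in these data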;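 further: 0% = DMSO only wells and 100% = clavulanate BLA inhibitor control wells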
Numbers without * were called inactive; x = no result shown.

SMILES	HSF1 inhib	NOD2-RIPK2 inh	TLR4 MyD88 comp	HSF-1 act	TLR9-MyD88 block
COc1ccc(NC(=O)CNc2cccc(S(=O)(=O)N3CCCCCC3)c2)c([N+](=O)[O-])c1	x	-2.9	x	x	-8.1
O=C(c1sccc1Cl)N1CCN(Cc2ccc3c(c2)OCO3)CC1	-6.2	-6.3	x	-8.5	-6.3
Cc1cc(-c2nnc(CCC(=O)N(C)Cc3cccc4ccccc34)o2)no1	42.2	-8.5	1.1	64.3*	7.3
COc1ccc(NC(=O)C2(C)Cc3c(-c4ccc(NC(C)=O)cc4)ccnc3O2)cc1OC (stereo not drawn)	x	-5.2	x	x	x
Cc1cccc(-c2cccc(NC(=O)C3CCCN(C(=O)c4cccnc4)C3)c2)c1 (stereo not drawn)	20.8	-4.9	x	66.6*	-14.9
CCOC(=O)C1=NN(c2ccc(C)cc2)C2(S1)SC(C(C)=O)=C(C)N2c1ccccc1 (stereo not drawn)	22.0	-1.8	4.2	61.8*	-0.8
COC(=O)C(NC(=O)CNS(=O)(=O)c1ccc(Br)cc1)c1ccccc1 (stereo not drawn)	18.9	2.0	-1.3	54.4*	-8.0
O=C(O)c1ccc(N/N=C/c2c[nH]c3ccccc23)cc1	-77.7*	-3.2	x	-80.4	-5.6
CCOC(=O)N1CCC(N2C(=O)c3ccccc3C2Nc2ccc3c(c2)OCCO3)CC1 (stereo not drawn)	-68.6*	4.5	3.1	-71.9	-3.8
Cc1ccccc1-c1nc(S(=O)(=O)c2ccccc2)c(NCCN2CCOCC2)o1	x	-1.2	x	x	-20.3
COc1ccc(C(=O)Nn2c(SCC(=O)NCC3CCCO3)nc3ccccc3c2=O)cc1 (stereo not drawn)	-66.1*	-0.6	-3.9	-68.0	8.0
COC(=O)CSc1nnc(-c2ccco2)o1	-1.0	-6.6	4.2	5.8	-10.9
O=[N+]([O-])c1ccc(COc2cccc3cccnc23)cc1	24.1	-8.2	x	58.7*	12.3
O=C(N/N=C/c1ccc[nH]1)c1ccc(COc2cccc3cccnc23)cc1	-68.6*	3.6	-0.6	-73.9	0.6
O=C(O)c1cccc(N2C(=O)/C(=C/c3ccc([N+](=O)[O-])cc3)C=C2c2ccccc2)c1	-71.7*	-1.6	11.7	-74.3	-1.9
CCOC(=O)N1CCN(C(=O)CS(=O)(=O)c2cn(Cc3ccc(F)cc3)c3ccccc23)CC1	69.9	-3.8	x	96.1*	3.0
Cc1ccc(C=Nc2ccccc2C(N)=O)s1	32.1	-2.4	-5.6	63.4*	3.0
COc1ccc(C(=O)Nc2ccccc2)cc1NC(=O)c1cccs1	-2.7	-2.7	x	12.5	-3.4
Cc1nc(-c2ccc(NC(=O)c3ccc(Br)o3)cc2)cs1	23.9	2.6	x	52.8*	-10.1
Cc1c(Cl)c([N+](=O)[O-])nn1Cc1ccc(C(=O)Nc2ccc(Cl)cn2)o1	6.5	2.5	-5.5	3.3	-17.1
Cc1cc(C)c(SSc2nnnn2-c2ccccc2)c(C)c1	x	6.4	x	x	-0.8
COCCCNC(=O)Cn1cnc2sc(C)c(S(=O)(=O)N3CCN(c4ccccc4OC)CC3)c2c1=O	-71.9*	-4.3	x	-77.6	-3.9
C[C@@H]1CN([C@@H](C)CO)C(=O)CCCn2nncc2CO[C@H]1CN(C)C(=O)Nc1ccc(F)cc1	x	1.8	x	x	4.8
CCN(CC)c1ccc(/C=C(\C#N)c2ccccn2)cc1	-58.3*	10.8	3.9	-64.0	15.7
O=c1c2ccccc2nnn1COc1ccc(Cl)cc1Br	40.4	-2.0	-3.7	56.4*	7.4
SMILES	HSF1 inhib	NOD2-RIPK2 inh	TLR4 MyD88 comp	HSF-1 act	TLR9-MyD88 block
O=C1NC(=NCc2ccccc2)NC1(c1ccccc1)c1ccccc1	x	-13.9	x	x	-4.7
COC(=O)CN1C(c2cccc(Cl)c2)=Nc2ccc(Cl)cc2C1c1ccccc1 (stereo not drawn)	42.5	-9.4	6.5	64.0*	-3.9
S=C(c1ccccc1)N1CCN(c2ccccc2)CC1	x	-4.0	x	x	-4.3
COc1ccc(N2CCN(CC(O)COCCOc3ccc(Br)cc3)CC2)cc1 (stereo not drawn)	-65.7*	4.3	1.8	-74.4	0.4
CCOc1cccc(-c2c(C(=O)N/N=C/c3ccc(C)s3)nnn2-c2nonc2N)c1	4.1	11.4	x	4.1	-9.1
COc1cccc(-c2noc(-c3cccs3)n2)c1	23.1	-11.5	-3.6	53.8*	5.7
COc1ccc(N2CCN(Cc3csc(C)c3-c3ccc(C)cc3)CC2)cc1	7.1	10.7	x	11.8	-3.6
Cc1cc(C(=O)NCCc2ccc(S(N)(=O)=O)cc2)c(C)o1	2.4	0.6	x	-17.1	2.5
Brc1ccc(-c2nnc(-c3ccco3)o2)cc1	43.3	6.4	7.8	62.7*	6.7
CCOc1ccc(S(=O)(=O)NCCC(=O)NCc2cccnc2)cc1	0.7	-2.6	x	-22.9	1.2
COc1ccc(N=Cc2ccc(-c3ccccc3)o2)cc1	-3.4	-2.2	-0.2	-1.2	-13.1
CNC(=O)c1ccsc1NC(=O)c1ccc(Cl)s1	-66.2*	4.0	0.4	-72.3	4.3
Cc1cccc(C(C)C)c1NC(=O)c1c(-c2ccccc2)noc1C	4.7	-2.7	x	46.0	-6.7
CCOC(=O)c1cc2sccc2n1CC(=O)N1CCCc2ccccc21	7.1	-0.6	-14.5	15.4	-0.6
CC(=O)Nc1ccc(OCc2nnc(-c3ccc(Cl)cc3)o2)cc1	44.1	4.2	-12.3	65.2*	4.7
O=C(Nc1ccc(N2CCCC2)c(Cl)c1)c1cccs1	57.3	-11.3	0.1	82.2*	0.4
Cc1ccccc1NC(=O)c1nc[nH]c1C(=O)NCc1ccccc1	21.6	15.6	2.4	58.8*	5.7
O=C1CN(C(=O)NCC(=O)N2CCCC2)c2ccccc2N1	-8.0	-6.7	x	13.4	0.7
COC(=O)[C@@]1(C)[C@H]2C(=O)N(C)C(=O)[C@H]2[C@H]2CN(C)C(=NC3CCCCC3)N21	x	-4.5	x	x	-3.0
Cc1ccc(NC(=O)Cn2c(CCC(=O)O)ccc2-c2cccs2)cc1	39.4	2.0	3.7	61.9*	1.2
CCOc1cc2c(cc1OCC)C(c1ccc(OC)cc1)N(c1ccccc1)C(=O)C2 (stereo not drawn)	-85.1*	-10.7	0.8	-89.5	6.4
CC(C)(C)NC(=O)C(c1ccnc2ccccc12)n1c(=O)c(-c2ccccc2)nc2ccccc21 (stereo not drawn)	x	-6.9	x	x	x
CC(=O)Nc1cccc(NC(=O)COc2ccc3c(c2)OCO3)c1	25.9	2.7	x	56.5*	-2.2
C[C@@H]1CN([C@@H](C)CO)C(=O)CCCn2nncc2CO[C@@H]1CN(C)S(=O)(=O)c1ccc(F)cc1	x	7.7	x	x	-0.8
Nc1nc(N)nc(C2C=CCCC2)n1 (stereo not drawn)	x	-10.2	x	x	-0.9
Cc1ccc(CCNC(=O)c2cc(-c3ccncc3)nc3ccccc23)cc1	26.4	3.6	x	44.8	-5.2
Brc1ccc2oc(-c3ccn[nH]3)cc2c1	30.2	-2.3	x	57.1*	x
CC(C)(C)c1ccc(NC(=O)c2ccc(=O)[nH]n2)cc1	28.4	-7.6	x	49.5	1.6
CC(C)(C)c1ccc(C(=O)Nc2ccc(CC(=O)O)cc2)o1	-59.3*	-9.6	-9.3	-64.1	-0.6
